Compound activity: PubChem BioAssay, National Center for Advancing Translational Sciences (NCATS)
ALOX12 inh – ALOX12 (human) lipoxygenase inhibition. Potency, µM (top dose mostly 108 µM), inactives show top-dose activity change, negative = inhibition, actives largely listed as inhibitors. purified 12hLO, xylenol orange hydroperoxide absorbance. P18054. actives 1.1% (n = 580,000); note: % is set by controls: 0 for no effect and ±100 for the full control effect
Target sequence (P18054 whole entry, looked up): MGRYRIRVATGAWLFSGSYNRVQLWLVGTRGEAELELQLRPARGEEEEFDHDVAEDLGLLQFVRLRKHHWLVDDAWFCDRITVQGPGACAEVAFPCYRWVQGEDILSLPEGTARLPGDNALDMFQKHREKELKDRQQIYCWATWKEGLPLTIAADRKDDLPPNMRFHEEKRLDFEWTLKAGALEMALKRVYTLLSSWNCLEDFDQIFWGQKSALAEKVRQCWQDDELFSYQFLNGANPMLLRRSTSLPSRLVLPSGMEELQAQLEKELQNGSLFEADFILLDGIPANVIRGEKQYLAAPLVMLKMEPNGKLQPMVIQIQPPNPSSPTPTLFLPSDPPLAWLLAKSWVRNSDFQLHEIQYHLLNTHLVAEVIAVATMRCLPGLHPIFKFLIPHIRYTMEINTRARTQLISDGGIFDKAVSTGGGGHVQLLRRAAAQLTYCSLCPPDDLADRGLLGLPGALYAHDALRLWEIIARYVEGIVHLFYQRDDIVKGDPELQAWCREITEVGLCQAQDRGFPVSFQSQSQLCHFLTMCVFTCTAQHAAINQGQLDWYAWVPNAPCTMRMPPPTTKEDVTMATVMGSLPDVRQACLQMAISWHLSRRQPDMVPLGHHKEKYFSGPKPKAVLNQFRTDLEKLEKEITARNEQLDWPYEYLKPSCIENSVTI
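Purified human 12hLO at 150 nM in 25 mM Hepes, 0.01% Triton X-100, pH 7.0, preincubated 15 min at room temperature with compound. Reaction started with 40 uM arachidonic acid, 30 min at room temperature. Hydroperoxide measured by Fe-xylenol orange, 573/405 nm absorbance ratio.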
ATXN viability – viability counter-screen for ATXN expression inhibitors. S2 cells (HEK-293 line with an ATXN2-luciferase reporter) viability, CellTiter-Fluor protease fluorescence, 24 h. Potency, µM (highest dose often 56.7 µM), usual class: cytotoxic. actives 0.49% (n = 400,000); note: nearly all actives have a fitted effect of over 40% in size
HepG2 tox – kills HepG2 cells in TGF-b inhibitor counter-screen; HepG2 CAGA-GFP viability, ATP luminescence, 18 h; Potency, µM (series often up to 46.1 µM), for the others: at the top dose activity change, negative = cytotoxicity, hits mostly cytotoxic; actives 0.76% (n = 410,000); AID 588856
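HepG2 CAGA-GFP cells (1000/well, DMEM with 1% FBS) received compound, then TGF-beta at 500 pg/mL final, and were incubated 18 hours at 37 degrees C. Viability was read by CellTiter-Glo luminescence. Media-only wells were set as complete cell-killing and DMSO as no toxicity.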
ATXN2 expr inh – reduces ATXN2 reporter expression in HEK-293 cells | Potency, µM (doses to about 57 µM), without a hit: at the top dose activity change, negative = inhibition, usual class: inhibitors | actives 0.72% (n = 360,000) | AID 1745845 | HEK-293 ATXN2-luciferase reporter, luminescence, 24 h; note: % is set by controls: 0 for no effect and ±100 for the full control effect; nearly all actives have a fitted effect of over 55% in size
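qHTS (up to 57 uM final) was run with 24 h compound exposure of reporter cells at 37 °C. Each well was multiplexed: SteadyGlo luminescence measured ATXN2-luciferase expression after a fluorogenic Gly-Phe-AFC viability readout (25 uM final).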
TGFb SMAD3 inh – inhibitors of TGF-b signaling; HepG2 CAGA-GFP TGF-b/SMAD3 reporter, GFP fluorescence, 18 h; TGF-beta stimulated, 500 pg/mL final; Potency, µM (highest dose often 46.1 µM), inactives show at the highest dose activity, negative = inhibition, actives largely listed as inhibitors; actives 1.2% (n = 410,000); AID 588855; note: % is set by controls: 0 for no effect and ±100 for the full control effect; nearly all actives have a fitted effect of over 65% in size
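Inhibition of TGF-beta-driven CAGA-GFP reporter expression in HEPG2 cells is measured by cellular GFP fluorescence after 18 h stimulation with 500 pg/mL recombinant TGF-beta in 1% FBS medium at 37 degrees C.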
Numbers without * were called inactive; i = inactive; ? = inconclusive; . = no result given; ! = a repeat was not active; [ ] = remark or other dose. Sampled rows, rich in hits. Any-hit rate of the full collection: about 2.7%. Calls come from the whole dose curve; as a rule, active = well fitted curve in the direction sought with a large enough effect; inconclusive = small, poorly fitted or top-dose-only effect, or another doubt; inactive = no such curve, though single readings can be large; an effect the other way counts as inactive or inconclusive. Potency is the fitted concentration of half-maximal effect.

SMILES | ALOX12 inh | ATXN viability | HepG2 tox | ATXN2 expr inh | TGFb SMAD3 inh
CCCCN(Cc1ccccc1)c1ccc(C(=O)O)cc1NS(=O)(=O)c1ccc(C)c(C)c1 | 8.9µM* | . | . | . | .
CCN1CCN(CCNC(=O)c2ccc(/C=C3\Sc4ccccc4N(Cc4ccccc4F)C3=O)cc2)CC1 | ? | i | 14µM* | ? | ?
Cc1ccc2c(n1)N(C)[C@H](CO)CCN(Cc1ccc(C(C)C)cc1)C2 | 3%[176 µM] | . | . | . | .
Nc1cc(S(=O)(=O)Nc2ccc(Cl)cc2)ccc1N1CCOCC1 | 45µM* | i | -12% | -31% | ?
C/C(=N\NC(=O)c1cccs1)c1cccc2ccccc12 | 32% | . | . | . | .
Cc1ccccc1NC(=O)CSc1nnc(-c2ccccn2)o1 | 2% | i | -73% | 9% | 1%
Cc1cc(C)c(NC(=O)CC2(C(=O)O)CCCCC2)c(C)c1 | -23% | . | . | . | .
CCOc1cc2nc(-c3ccc(OC)c(OC)c3)nc(NCCCN3CCOCC3)c2cc1OC | 0% | i | -16% | -12% | 5%
OC(c1ccccc1)(c1ccccc1)C1CCN(C(=S)NCCc2ccccc2)CC1 | 40µM* | i | -13% | -20% | -18%
O=C(Nc1ccccc1F)c1cc(-c2ccco2)nc2ccccc12 | ? | i | 1% | -8% | 6%
Cn1c(Cn2cccn2)nnc1C1CC(NC(=O)c2sccc2N)C1 (configuration not stated) | 10µM*! | . | . | . | .
CCOc1ccc(C(=O)Nc2ccc(S(=O)(=O)N3CCCCC3c3cccnc3)cc2)cc1 (configuration not stated) | -23% | ? | -40% | 18µM* | ?
N#CC1(C(=O)NCc2cccc(NC(=O)C3CCCC3)c2)CCCC1 | 24% | . | . | . | .
c1ccc2nc(-c3ccncc3)ccc2c1 | 0% | i | 3% | 46% | -19%
Cc1ccccc1Nc1cc(C(=O)NCCCN2CCN(c3cccc(Cl)c3)CC2)c2ccccc2n1 | ? | ? | -59% | ? | 22µM*
CCOC(=O)C1CCCN(CCN(C)C)C1 (configuration not stated) | -10% | . | . | . | .
Cc1ccc(-c2cc(C(=O)OC(C)C(N)=O)c3ccccc3n2)cc1 (configuration not stated) | -5% | . | . | . | .
COc1ccc(C(=O)NC(=S)NCc2ccco2)cc1Br | 22µM* | i | -5% | 0% | -19%
COc1ccccc1-c1c(C)nn2c(N3CCOCC3)cc(C)nc12 | 0% | i | 1% | -8% | 8%
CCCCCCCC[n+]1cccc2c3ccccc3ccc21 | ? | ? | -10% | . | 1.4µM*
Cc1cc2cc(CNC(=S)Nc3ccc(OC(F)(F)F)cc3)ccc2n1C | 40µM* | ? | -34% | -8% | -31%
Cn1nnnc1Sc1ncnc2scc(-c3ccc(-c4ccccc4)cc3)c12 | -1% | ? | -54% | ? | ?
CCN(CC)CCNCc1cc(Br)ccc1OCC(=O)NCc1ccccc1 | 28µM* | i | -20% | . | 0%
Cc1cc(=O)oc2cc(OCC3CC(c4ccc(Cl)cc4)=NO3)ccc12 (configuration not stated) | -2% | i | -22% | -10% | -3%
COc1cc(/C=C(\C#N)c2nc3ccccc3[nH]2)ccc1OCC(=O)OC(C)C | -6% | . | . | . | .
SMILES | ALOX12 inh | ATXN viability | HepG2 tox | ATXN2 expr inh | TGFb SMAD3 inh
CCC(=O)NC[C@H](Cc1ccc(OCCc2nc(-c3ccccc3)oc2C)cc1)NC(C)=CC(=O)c1ccc(C(F)(F)F)cc1 | -17%[57.4 µM] | . | . | 22µM* | .
COc1ccc(S(=O)(=O)Nc2cc3c(C(C)=O)c(C)oc3c3ccccc23)cc1 | 40% | ? | -19% | -11% | ?
CCCCNC1C(CC)C(CCC)C(C#N)(C#N)C1(C#N)C#N (configuration not stated) | . | ? | -54% | -35% | 10µM*
Cc1cn2nc(C(=O)NCc3cc(F)cc(F)c3)cc2c(N(C)Cc2ccccc2)n1 | 51% | . | . | . | .
CC1=NN(C(N)=S)C(=O)C1N=Nc1cccc(C)c1 (configuration not stated) | -12% | i | -38% | . | 1.8µM*
CC(Sc1nnc2c(Cl)cc(C(F)(F)F)cn12)c1ccccc1 (configuration not stated) | 5% | . | . | . | .
O=C1CCC2S/C(=C/Nc3ccc(C(F)(F)F)cc3)C(=O)N12 (configuration not stated) | -9% | i | -2% | 2.8µM* | -4%
CCOc1ccc(CNS(=O)(=O)c2ccc3[nH]c4c(c3c2)CCCC4)cc1OC | ? | ? | -11% | -10% | ?
CN1CCN(c2nc3nnnn3c3sc4c(c23)CCN(Cc2ccccc2)C4)CC1 | -2% | . | . | . | .
COc1cc(NC(=O)c2cccc3c(-c4cnn(C)c4)coc23)cc(OC)c1OC | -11% | ? | 36% | 18µM* | 49%
O=C(CC1C(=O)N(c2ccccc2)C(=O)N1CCC1=CCCCC1)Nc1ccc(F)cc1 (configuration not stated) | 1% | ? | -39% | -22% | 11µM*
CC(=O)N1CCCC(N2CCN(c3cccc(C(F)(F)F)c3)CC2)C1 (configuration not stated) | 5% | i | -40% | 28% | -3%
CCC(CO)NS(=O)(=O)c1cc(Cl)ccc1Cl (configuration not stated) | -6% | . | . | . | .
CC(=O)N1CCc2nn(CC(=O)Nc3cccc(Cl)c3C)c(=O)cc2C1 | 13% | . | . | . | .
CN(Cc1ccccc1)C(=O)COc1ccc2c(C(F)(F)F)cc(=O)oc2c1 | 2% | . | . | . | .
O=C(CCc1ccccc1)NCC12CC3CC(CC(C3)C1)C2 | 22% | . | . | . | .
CC(OC(=O)c1n[nH]c(=O)c2ccccc12)C(=O)Nc1cc(F)ccc1F (configuration not stated) | -22% | . | . | . | .
NC(=O)C1CCN(Cc2nc3ccccc3c(=O)[nH]2)CC1 | ? | i | 5% | 7% | -24%
O=C(CN1C(=O)NC(c2ccc(Cl)cc2)C2=C1COC2=O)Nc1cc(F)cc(F)c1 (configuration not stated) | 11µM* | . | . | . | .
COc1cc(OC)cc(-c2cc3nc(C)c(CCC(=O)NC(C)CCc4ccco4)c(C)n3n2)c1 (configuration not stated) | -20% | i | 4% | ? | -8%
Cc1cc(C(=O)OCC(=O)Nc2sc3c(c2C#N)CCC(C)C3)c2ccccc2n1 (configuration not stated) | 40µM* | i | -16% | -8% | -11%
N#C/C(=C(/O)COC(=O)c1ccc2c(c1)OCCO2)c1nc2ccccc2[nH]1 | -21% | ? | 16µM* | 9% | -6%
COc1ccc(NC(=S)Nc2ncccc2C)cc1OC | 5µM* | i | 1% | 0% | -1%
CC1CCCC(n2c(=S)[nH]c3ccccc3c2=O)C1C (configuration not stated) | -9% | ? | -70% | -27% | 14µM*
CNC(=O)CN(C)Cc1coc(-c2ccc(C)cc2)n1 | 16% | . | . | . | .
CCN1CCN(CCCN(Cc2ccco2)C(=S)Nc2ccc(Cl)c(C)c2)CC1 | -12% | i | 11µM* | -22% | -12%
Cc1ccc(-c2nc3ccc(Br)cn3c2CC(C)(C)C)cc1 | ? | i | -17% | 2% | -13%
